Source: PMC4336329 (PLoS ONE, 2015)
Hit rate of the full screen: of about 310,000 compounds, about 14,000 (4.5%) showed an effect of 50% or more. The effect is printed as a negative number. Many of the other results were omitted from the sample, so strong results are more common in it than they were.

Each molecule was assayed against human ether-à-go-go-related gene (hERG) potassium channel (human, UniProt Q12809) (assay: primary screen, population patch clamp on CHO cells stably expressing hERG; higher = less effect of the substance).
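Also: peak tail current of the secondary pulse compared with the same well before compound.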

human ether-à-go-go-related gene (hERG) potassium channel, sequence (Q12809 whole entry, looked up): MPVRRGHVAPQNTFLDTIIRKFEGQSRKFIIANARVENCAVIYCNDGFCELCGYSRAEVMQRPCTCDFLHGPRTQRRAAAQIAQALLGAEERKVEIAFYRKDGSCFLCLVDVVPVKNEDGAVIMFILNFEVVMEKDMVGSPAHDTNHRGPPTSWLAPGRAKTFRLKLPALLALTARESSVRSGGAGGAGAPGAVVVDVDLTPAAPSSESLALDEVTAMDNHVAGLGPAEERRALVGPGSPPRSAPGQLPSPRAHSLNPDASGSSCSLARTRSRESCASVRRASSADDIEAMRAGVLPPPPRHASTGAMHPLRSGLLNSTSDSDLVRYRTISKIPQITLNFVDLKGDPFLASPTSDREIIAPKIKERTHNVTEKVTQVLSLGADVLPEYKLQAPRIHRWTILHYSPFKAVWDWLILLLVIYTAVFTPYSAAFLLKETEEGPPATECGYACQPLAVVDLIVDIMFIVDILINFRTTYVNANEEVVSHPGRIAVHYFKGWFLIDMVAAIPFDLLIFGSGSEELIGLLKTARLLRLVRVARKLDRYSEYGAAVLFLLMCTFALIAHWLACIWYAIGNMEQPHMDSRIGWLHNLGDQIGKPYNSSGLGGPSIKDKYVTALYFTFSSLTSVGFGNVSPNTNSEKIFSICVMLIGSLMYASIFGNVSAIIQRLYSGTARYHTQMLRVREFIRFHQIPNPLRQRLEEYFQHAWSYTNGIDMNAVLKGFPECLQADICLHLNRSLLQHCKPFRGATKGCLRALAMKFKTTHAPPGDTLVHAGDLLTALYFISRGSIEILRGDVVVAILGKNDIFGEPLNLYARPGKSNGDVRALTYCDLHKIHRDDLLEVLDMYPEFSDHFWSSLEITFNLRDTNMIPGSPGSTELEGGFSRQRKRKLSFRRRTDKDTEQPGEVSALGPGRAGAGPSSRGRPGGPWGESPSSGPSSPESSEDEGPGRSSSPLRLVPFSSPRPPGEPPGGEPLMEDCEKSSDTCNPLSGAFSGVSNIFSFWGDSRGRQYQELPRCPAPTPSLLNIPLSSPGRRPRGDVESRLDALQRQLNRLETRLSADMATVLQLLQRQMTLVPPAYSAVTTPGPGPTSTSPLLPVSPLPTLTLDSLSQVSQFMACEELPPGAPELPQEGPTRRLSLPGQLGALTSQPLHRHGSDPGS

Row | Structure (SMILES) | hERG current change (%, negative = inhibition) at 10uM
1 | NC(=O)c1ccc(NC(=O)COC(=O)C(Cc2ccccc2)NC(=O)c2ccccc2)cc1 (centres unmarked) | -53%
2 | CN1CCN(c2ccccc2NC(=O)C(Cc2ccccc2)n2cccc2)CC1 (centres unmarked) | -65.6%
3 | CC(C)c1nnc(NC(=O)C2CCCN2S(=O)(=O)c2ccc(Cl)cc2)s1 (centres unmarked) | 7.71%
4 | Cc1cc(N2CCN(C)CC2)nc2ccc(NC(=S)NCCCN3CCc4ccccc4C3)cc12 | -26.5%
5 | Cc1ccccc1OCC(O)Cn1c(NCc2ccco2)nc2c1c(=O)[nH]c(=O)n2C (centres unmarked) | 4.8%
6 | CCc1nnc(NS(=O)(=O)c2ccc(N=Cc3c(C)[nH]n(-c4cccc(Cl)c4)c3=O)cc2)s1 | 10.4%
7 | Cc1ccc(CNC(=O)C23CN(Cc4ccccc4)CC2C(c2cccc([N+](=O)[O-])c2)=NO3)cc1 (centres unmarked) | -0.125%
8 | Oc1ccc(N2CCN(c3nc(-c4cccs4)nc4ccccc34)CC2)cc1 | 16.5%
9 | O=C(NCCC1=CCCCC1)c1ccc(-n2cncn2)c([N+](=O)[O-])c1 | -22.5%
10 | COCCCn1c(Cc2csc(Nc3ccc(F)cc3)n2)nnc1SCC(N)=O | -5.91%
11 | CCOc1ccc(-n2cnnn2)cc1S(=O)(=O)N1CCCCC1 | -10.1%
12 | O=C(Nc1ccc2c(c1)OCCO2)C1CCN(C(=O)c2ccc(Br)cc2)CC1 | -52.7%
13 | COc1ccccc1OC[C@H](O)CO | 24%
14 | CCN(CC)Cc1c(O)ccc2occ(C(=O)c3ccc(OC)cc3)c12 | -74.2%
15 | O=C(CCN1CCCCCC1)Nc1ccc2c(c1)OCCO2.O=C(O)C(=O)O | -1.98%
16 | CC(OC(=O)c1ccc(Cl)c([N+](=O)[O-])c1)C(=O)N1CCN(Cc2ccccc2)CC1 (centres unmarked) | -71.1%
17 | Cc1cc(N2CCOCC2)nc2ccc(NC(=S)NCc3ccc4c(c3)OCO4)cc12 | -68.5%
18 | Cc1ccc(NC2CCCN(C(=O)c3cccc(-c4ncc[nH]4)c3)C2)cc1C (centres unmarked) | 3.23%
19 | COc1ccccc1NC(=O)c1ccc(-n2ccnc2)c([N+](=O)[O-])c1 | 15.1%
20 | Cc1ccccc1NC(=O)c1oc(=O)c2ccccc2c1-c1ccccc1 | -1.57%
21 | COc1ccccc1OCC(=O)NCCSCc1ccccc1Cl | -22.6%
22 | COc1ccccc1C(=O)Nc1ccnn1C1CCN(C(=O)c2cnsn2)CC1 | -62.2%
23 | CCCCn1c(SCC(=O)NC2CC2)nc2ccccc2c1=O | -4.62%
24 | COc1ccc(C(CNC(=O)Nc2ccccc2)N2CCN(C)CC2)cc1 (centres unmarked) | -12.8%
25 | Cc1cccc2cc(CN(CCc3ccccc3)C(=O)N3CCOCC3)c3nnnn3c12 | 12.5%
26 | O=C1C2CC=CCC2C(=O)N1c1n[nH]c(Cc2ccccc2)n1 (centres unmarked) | 2.31%
27 | O=c1/c(=C/c2ccco2)sc2nc(-c3ccccc3Br)nn12 | 12.7%

Row | Structure (SMILES) | hERG current change (%, negative = inhibition) at 10uM
28 | Cc1nc2cc(NC(=O)CS(=O)(=O)c3ccccc3)ccc2s1 | -23.8%
29 | c1csc(-c2nc(NCC3CCCO3)c3ccccc3n2)c1 (centres unmarked) | -20.5%
30 | Cc1ccccc1Nc1nnc(SCC(=O)Nc2ccccc2[N+](=O)[O-])s1 | 3.5%
31 | CN1C(=O)C(CC(=O)Nc2ccc(F)cc2)N(NC(=O)c2cccc(F)c2)C1=S (centres unmarked) | -3.79%
32 | CC1(C(=O)NC2CCCCC2)CCC(=O)N1Cc1cccs1 (centres unmarked) | -0.227%
33 | CC1CCCN(C(=O)COc2ccc(-c3ccccc3)cc2)C1 (centres unmarked) | -35.5%
34 | Cc1ccc(N(Cc2ccco2)C(=O)c2cccc(S(=O)(=O)N(C)C)c2)cc1 | -21.5%
35 | Cc1ccc(N2CCN(CC(O)COc3ccc([N+](=O)[O-])cc3)CC2)cc1 (centres unmarked) | -76.4%
36 | O=C(CN1CCOCC1)Nc1ccc(NC(=O)c2ccccc2F)cc1 | 10.7%
37 | COc1cccc(CN2CCN(C(=O)COc3ccc4ccccc4c3)CC2)c1 | -38.7%
38 | O=Cc1ccccc1OCCCOc1cccc2cccnc12 | -4.59%
39 | N/C(=N\OC(=O)CCCc1ccccc1)c1cccc([N+](=O)[O-])c1 | -3.9%
40 | c1ccc2c(Nc3ccc4c(c3)OCCO4)c3c(nc2c1)CCCC3 | -92.4%
41 | O=C(N/C(=C\c1ccccc1)C(=O)N1CCOCC1)c1ccc(Br)o1 | 3.18%
42 | CCCCn1c(N)c(N(CC)C(=O)CCNC(=O)NC23CC4CC(CC(C4)C2)C3)c(=O)[nH]c1=O | 8.45%
43 | CCOCCCn1c(SCc2nc3ccccc3s2)nc2ccccc2c1=O | -2.07%
44 | C/C(Cl)=C/Cn1c(NCCN(C)C)nc2c1c(=O)n(C)c(=O)n2C | -26.9%
45 | COC(=O)C(Cc1c[nH]c2ccccc12)NC(=O)c1cncc(Br)c1 (centres unmarked) | 1.85%
46 | Cn1c(=O)c2c(nc(SCC(=O)NCC3CCCO3)n2Cc2ccc(F)cc2)n(C)c1=O (centres unmarked) | -41.6%
47 | O=C1CNC(=S)N1C(CO)c1ccccc1 (centres unmarked) | 22.2%
48 | CNCCCOc1ccc(Cl)cc1C(C)(C)C.O=C(O)C(=O)O | -20.6%
49 | COc1ccc(CCNC(=O)C2CC2)cc1OC | -18.3%
50 | CCc1nccn1CCC(=O)N1CCc2c([nH]c3ccccc23)C1CC(C)C (centres unmarked) | -53.9%
51 | COCCCN(C(=S)Nc1cc(Cl)cc(Cl)c1)C(C)c1ccncc1 (centres unmarked) | -70.6%
52 | COc1cccc(-n2ccnc2SCC(=O)Nc2nccs2)c1 | -6.22%
53 | NC(=O)C1(N2CCCCC2)CCN(C(=O)c2ccc(-n3cnnn3)cc2)CC1 | -30.6%
